From PubChem
Most compounds without a hit are left out; they make up all but 6.3% or so of the library.
NADH coupling = blocks coupling enzymes of NAD/NADH assays; coupled PK/LDH NADH assays, four targets; actives 0.02% (n = 65,000); IC50, µM (highest dose often 10 µM), for inactives: top-dose inhibition;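 active = single-dose screening hits from any of four coupled enzyme assays that gave an IC50 when retested across doses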;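 note: the DPM-DC format reads NADH fluorescence rather than 340 nm absorbance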
PMK inhibit = inhibitors of Streptococcus pneumoniae phosphomevalonate kinase. actives 0.49% (n = 65,000). purified PMK, PK/LDH-coupled NADH absorbance 340 nm. inhibition, % at 10 µM;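 active = top-ranked compounds by inhibition in the single 10 µM screen, taking a fixed number of the strongest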;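 note: 0% = full reaction with DMSO carrier and 100% = background rate without enzyme reaction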
Autofluor 339 = intrinsic fluorescence of library compounds, ex339/em460 – biochemical, MLSMR library, data from DPM-DC assay, artefact control, profiling panel; compound autofluorescence, ex339/em460 nm, NADH buffer; stronger effect = higher value; 1 = no-compound wells, NADH background; fluorescence fold increase at 10 µM; actives 5.5% (n = 65,000);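 active = at 10 µM, mean starting fluorescence two-fold or more over control wells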;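 note: signal is the first read of a kinetic run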
MK inhibit = inhibitors of Streptococcus pneumoniae mevalonate kinase | purified MK, PK/LDH-coupled NADH absorbance 340 nm | inhibition, % at 10 µM | AID 555 | actives 0.48% (n = 65,000);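 active = ranked among the strongest by inhibition in the single 10 µM screen, a fixed top-ranked set picked for dose follow-up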
DPM-DC inhibit = S. pneumoniae DPM-DC inhibition. purified DPM-DC, PK/LDH coupled NADH fluorescence. calls only at 10 µM. AID 556. actives 0.49% (n = 65,000);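 active = the 320 compounds with the highest percent inhibition in the single-dose primary screen, excluding strongly autofluorescent ones, cut at about 32% in these data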;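 note: kinetic rate of NADH fluorescence loss reporting ADP formed by the decarboxylase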
A340 absorber = compound absorbs light at 340 nm | 65,000 tested, under 10 active | AID 708 | fold change at 10 µM | compound absorbance at 340 nm, fold over control;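 active = at 10 µM dose, initial 340 nm absorbance at least 2 fold that of control wells; inactive = change under 2 fold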;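 note: initial absorbance extrapolated from kinetic A340 decline of NADH oxidation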
* hit, by the source's call.

O=C(O)c1ccc(COc2ccc3c4c(c(=O)oc3c2)CCC4)o1 was read as NADH coupling 12.0%, PMK inhibit 13.0, Autofluor 339 3.5*, MK inhibit 11.0 and A340 absorber 1.09.
For Cc1cccc(NS(=O)(=O)c2ccc(Oc3ccccc3)cc2)n1 the results were NADH coupling 15.0%, PMK inhibit 8.0, Autofluor 339 2.94*, MK inhibit 7.0, DPM-DC inhibit inactive and A340 absorber 1.03.
CC1Cc2cc(/C(O)=C3\C(=O)C(=O)N(CCN(C)C)C3c3ccccc3F)ccc2O1 (configuration not stated) was read as NADH coupling 5.0%, PMK inhibit 4.0, Autofluor 339 1.03, MK inhibit 10.0, DPM-DC inhibit inactive and A340 absorber 1.06.
For COC(=O)Nc1c(C(=O)OC)cc(OC)c(OC)c1OC the results were NADH coupling 7.0%, PMK inhibit 12.0, Autofluor 339 1.21, MK inhibit 8.0, DPM-DC inhibit inactive and A340 absorber 1.04.
`O=C(Nc1ccon1)c1cc(-c2ccccc2)nc2ccccc12` gave NADH coupling 3.0%, PMK inhibit 10.0, Autofluor 339 1.19, MK inhibit 10.0, DPM-DC inhibit inactive and A340 absorber 1.01.
For CCn1cc(C(=O)NCc2ccc(Cl)cc2)c(=O)c2cc(S(=O)(=O)N3CCOCC3)ccc21 the results were NADH coupling 3.0%, PMK inhibit 5.0, Autofluor 339 1.07, MK inhibit 5.0, DPM-DC inhibit inactive and A340 absorber 1.09.
For OCCN(Cc1ccccc1)CC1CCCCC1 the results were NADH coupling 14.0%, PMK inhibit 0.0, Autofluor 339 1.11, MK inhibit 43.0*, DPM-DC inhibit inactive and A340 absorber 1.05.
Screening CC1=C(C(=O)OCC2CCCO2)C(c2ccccc2OC(C)C)C2=C(CC(c3ccco3)CC2=O)N1 (configuration not stated) returned NADH coupling 6.0%, PMK inhibit 8.0, Autofluor 339 3.32*, MK inhibit 4.0 and A340 absorber 1.03.
`O=C(NC1CC1)c1ccc2c(c1)ncn2C1CCCC1` gave NADH coupling 17.0%, PMK inhibit 28.0*, Autofluor 339 0.97, MK inhibit 2.0, DPM-DC inhibit inactive and A340 absorber 0.99.
COc1ccc2nc3sc(C(=O)N4CCN(C)CC4)cc3cc2c1 was read as NADH coupling 7.0%, PMK inhibit 15.0, Autofluor 339 2.67*, MK inhibit 0.0, DPM-DC inhibit inactive and A340 absorber 1.04.
Screening CCOCCCNC(=O)c1cc2c(-c3ccc(Cl)cc3)nn(C)c2s1 returned NADH coupling 8.0%, PMK inhibit 7.0, Autofluor 339 2.15*, MK inhibit 8.0 and A340 absorber 1.06.
`O=C(COc1ncnc2ccccc12)NCCC1=CCCCC1` gave NADH coupling 0.0%, PMK inhibit 0.0, Autofluor 339 1.14, MK inhibit 0.0, DPM-DC inhibit inactive and A340 absorber 1.03.
Screening Cc1csc(OCc2ccc(C#N)cc2)n1 returned NADH coupling 5.0%, PMK inhibit 22.0, Autofluor 339 0.95, MK inhibit 4.0, DPM-DC inhibit inactive and A340 absorber 1.
For Cc1coc2c(C)c3oc(=O)c4c(c3cc12)CCCC4 the results were NADH coupling 1.0%, PMK inhibit 2.0, Autofluor 339 1.33, MK inhibit 0.0, DPM-DC inhibit inactive and A340 absorber 1.04.
c1nc(N2CCOCC2)c2sc3nc(N4CCOCC4)c4c(c3c2n1)CCCC4 was read as NADH coupling 7.0%, PMK inhibit 13.0, Autofluor 339 1.23, MK inhibit 6.0, DPM-DC inhibit inactive and A340 absorber 1.03.
`c1ccc(CCNc2nc3ccccc3n3nnnc23)cc1` gave NADH coupling 7.0%, PMK inhibit 13.0, Autofluor 339 2.58*, MK inhibit 0.0, DPM-DC inhibit inactive and A340 absorber 1.05.
O=c1[nH]c2cc3c(cc2cc1C(c1nnnn1C1CCCC1)N1CCSCC1)OCCO3 (configuration not stated) was read as NADH coupling 17.0%, PMK inhibit 21.0, Autofluor 339 3.22*, MK inhibit 12.0 and A340 absorber 1.04.
CCOC(=O)c1sc2nc(N3CCOCC3)c3c(c2c1N)CCN(C)C3 was read as NADH coupling 0.0%, PMK inhibit 0.0, Autofluor 339 3.74*, MK inhibit 0.0 and A340 absorber 1.24.
CCOC(=O)c1cnc(SCC(=O)N2CCN(c3ccccc3)CC2)nc1N was read as NADH coupling 5.0%, PMK inhibit 5.0, Autofluor 339 1.05, MK inhibit 9.0, DPM-DC inhibit inactive and A340 absorber 1.03.
`COC(=O)c1ccc2c(=O)n(CCCCCC(=O)NCc3ccccn3)c(=O)[nH]c2c1` gave NADH coupling 11.0%, PMK inhibit 15.0, Autofluor 339 2.52*, MK inhibit 2.0, DPM-DC inhibit inactive and A340 absorber 1.01.
Screening CSCCC(NS(=O)(=O)c1ccc2c(c1)oc(=O)n2C)C(=O)NC1CCC(C)CC1 (configuration not stated) returned NADH coupling 4.0%, PMK inhibit 0.0, Autofluor 339 1.04, MK inhibit 9.0, DPM-DC inhibit inactive and A340 absorber 1.01.
`CCc1nnc(NC(=O)Cn2nnc(-c3ccccc3F)n2)s1` gave NADH coupling 3.0%, PMK inhibit 8.0, Autofluor 339 1.08, MK inhibit 0.0, DPM-DC inhibit inactive and A340 absorber 1.03.
For Cc1ccc(S(=O)(=O)C(C#N)c2nc3ccccc3nc2N2CCC(C)CC2)cc1 (configuration not stated) the results were NADH coupling 9.0%, PMK inhibit 12.0, Autofluor 339 1.64, MK inhibit 6.0, DPM-DC inhibit inactive and A340 absorber 1.04.
CCOC(=O)C1=C(C)NC(=O)NC1/C(C)=C/c1ccccc1 (configuration not stated) was read as NADH coupling 14.0%, PMK inhibit 38.0*, Autofluor 339 1.13, MK inhibit 0.0, DPM-DC inhibit inactive and A340 absorber 1.04.
`CCC(=O)N(CCc1ccccc1C)Cc1cc2cc3c(cc2[nH]c1=O)OCO3` gave NADH coupling 11.0%, PMK inhibit 13.0, Autofluor 339 3.81*, MK inhibit 9.0 and A340 absorber 1.12.
For COCCNC(=O)c1cc2c(=O)n3cccc(C)c3nc2n1C the results were NADH coupling 4.0%, PMK inhibit 4.0, Autofluor 339 2.08*, MK inhibit 4.0 and A340 absorber 1.14.
`Cc1nn(-c2ccc(Cl)cc2)c2sc(C(=O)N3CCN(c4ccccn4)CC3)cc12` gave NADH coupling 3.0%, PMK inhibit 11.0, Autofluor 339 1.32, MK inhibit 0.0, DPM-DC inhibit inactive and A340 absorber 1.
N#Cc1nc(-c2ccc(F)cc2)oc1N1CCCC1 was read as NADH coupling 7.0%, PMK inhibit 12.0, Autofluor 339 2.35*, MK inhibit 2.0 and A340 absorber 1.05.
